According to PubChem BioAssay AID1159580 (chemical genetic matrix, 2015):
Out of some 5,500 compounds screened, about 2,000 (36%) were called active. Roughly 18% stayed inconclusive and do not appear here. Cut-off read from the data, not from the text of the source: active = normalized growth mostly below about 0.91 (no sharp cut-off); inconclusive = no clear call, values can overlap the other calls; inactive = mostly above about 0.92. Some of the results follow.

Experiment: chemical genetic growth profiling, strain panel (AID 1159580);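 note: tested at 20 µM; growth read once vehicle control cultures reached saturation at 30 °C; 1 = growth at the plate median or of vehicle wells; lower values mean less growth of the strain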
Conditions: growth OD

Measured: normalized growth

CCC(C)(C)C(=O)O[C@H]1C[C@@H](C)C=C2C=C[C@H](C)[C@H](CC[C@@H]3C[C@@H](O)CC(=O)O3)[C@H]21
active: S. cerevisiae deletion strains, locus YLR320W, strain mms22, hits give low values 0.855 | S. cerevisiae deletion strains, locus YMR307W, strain GAS1, hits give low values 0.554 | S. cerevisiae deletion strains, locus YNL071W, strain lat1, hits give low values 0.834 | S. cerevisiae deletion strains, locus YNL209W, strain ssb2, hits give low values 0.88 | S. cerevisiae deletion strains, locus YNR052C, strain pop2, hits give low values 0.911 | S. cerevisiae deletion strains, locus YOR070C, strain gyp1, hits give low values 0.845 | S. cerevisiae deletion strains, locus YOR265W, strain rbl2, hits give low values 0.922 | S. cerevisiae deletion strains, locus YOR270C, strain vph1, hits give low values 0.57 | S. cerevisiae deletion strains, locus YPL106C, strain sse1, hits give low values 1.15 [resistant]
inactive: S. cerevisiae deletion strains, locus YJR075W, strain HOC1, hits give low values 1 | S. cerevisiae deletion strains, locus YKL009W, strain mrt4, hits give low values 0.93 | S. cerevisiae deletion strains, locus YKL068W, hits give low values 1.03 | S. cerevisiae deletion strains, locus YKL085W, strain MDH1 (second series), hits give low values 1.02 | S. cerevisiae deletion strains, locus YKL085W, strain MDH1, hits give low values 1.02 | S. cerevisiae deletion strains, locus YKL160W, strain elf1, hits give low values 0.949 | S. cerevisiae deletion strains, locus YKL190W, strain CNB1, hits give low values 1.01 | S. cerevisiae deletion strains, locus YKR001C, strain vps1, hits give low values 1.01 | S. cerevisiae deletion strains, locus YKR026C, strain gcn3, hits give low values 1.01 | S. cerevisiae deletion strains, locus YKR091W, strain srl3, hits give low values 1.02 | S. cerevisiae deletion strains, locus YLL001W, strain dnm1, hits give low values 1 | S. cerevisiae deletion strains, locus YLL026W, hits give low values 0.981 | S. cerevisiae deletion strains, locus YLL041C, strain sdh2, hits give low values 1.01 | S. cerevisiae deletion strains, locus YLR027C, strain aat2, hits give low values 0.976 | S. cerevisiae deletion strains, locus YLR039C, strain RIC1, hits give low values 1.1 | S. cerevisiae deletion strains, locus YLR058C, strain SHM2, hits give low values 1.02 | S. cerevisiae deletion strains, locus YLR102C, strain apc9, hits give low values 1.04 | S. cerevisiae deletion strains, locus YLR113W, strain HOG1, hits give low values 1.04 | S. cerevisiae deletion strains, locus YLR221C, strain rsa3, hits give low values 0.909 | S. cerevisiae deletion strains, locus YLR258W, strain gsy2, hits give low values 0.927 | S. cerevisiae deletion strains, locus YLR262C, strain YPT6 (second series), hits give low values 1.05 | S. cerevisiae deletion strains, locus YLR262C, strain YPT6, hits give low values 0.58 | S. cerevisiae deletion strains, locus YLR268W, strain sec22, hits give low values 0.993 | S. cerevisiae deletion strains, locus YLR330W, strain CHS5, hits give low values 1 | S. cerevisiae deletion strains, locus YLR342W, strain FKS1 (second series), hits give low values 1.01 | S. cerevisiae deletion strains, locus YLR342W, strain FKS1, hits give low values 1 | S. cerevisiae deletion strains, locus YLR357W, strain rsc2, hits give low values 1.01 | S. cerevisiae deletion strains, locus YLR370C, strain arc18, hits give low values 1.01 | S. cerevisiae deletion strains, locus YLR371W, strain rom2, hits give low values 1.04 | S. cerevisiae deletion strains, locus YLR384C, strain iki3, hits give low values 0.978 | S. cerevisiae deletion strains, locus YLR418C, strain cdc73, hits give low values 0.856 | S. cerevisiae deletion strains, locus YML016C, strain PPZ1, hits give low values 1.02 | S. cerevisiae deletion strains, locus YML032C, strain rad52, hits give low values 1.02 | S. cerevisiae deletion strains, locus YML120C, strain ndi1, hits give low values 0.987 | S. cerevisiae deletion strains, locus YML124C, strain tub3, hits give low values 1.04 | S. cerevisiae deletion strains, locus YMR058W, strain fet3, hits give low values 0.977 | S. cerevisiae deletion strains, locus YMR078C, strain ctf18, hits give low values 1.04 | S. cerevisiae deletion strains, locus YMR125W, strain sto1, hits give low values 0.97 | S. cerevisiae deletion strains, locus YMR129W, hits give low values 1.02 | S. cerevisiae deletion strains, locus YMR205C, strain PFK2, hits give low values 0.978 | S. cerevisiae deletion strains, locus YMR223W, strain ubp8, hits give low values 0.991 | S. cerevisiae deletion strains, locus YMR231W, strain pep5, hits give low values 1 | S. cerevisiae deletion strains, locus YMR263W, strain SAP30, hits give low values 0.99 | S. cerevisiae deletion strains, locus YNL067W, strain RPL9B, hits give low values 0.998 | S. cerevisiae deletion strains, locus YNL128W, strain TEP1, hits give low values 0.979 | S. cerevisiae deletion strains, locus YNL153C, strain GIM3, hits give low values 0.986 | S. cerevisiae deletion strains, locus YNL183C, strain NPR1, hits give low values 0.897 | S. cerevisiae deletion strains, locus YNL233W, strain BNI4, hits give low values 0.947 | S. cerevisiae deletion strains, locus YNL248C, strain rpa49, hits give low values 0.932 | S. cerevisiae deletion strains, locus YNL250W, strain rad50, hits give low values 0.988 | S. cerevisiae deletion strains, locus YNL271C, strain bni1, hits give low values 1.01 | S. cerevisiae deletion strains, locus YNL298W, strain CLA4, hits give low values 1.03 | S. cerevisiae deletion strains, locus YNL307C, strain MCK1, hits give low values 0.942 | S. cerevisiae deletion strains, locus YNL322C, strain KRE1 (second series), hits give low values 1.07 | S. cerevisiae deletion strains, locus YNL322C, strain KRE1, hits give low values 1.01 | S. cerevisiae deletion strains, locus YNR049C, strain mso1, hits give low values 1.02 | S. cerevisiae deletion strains, locus YOL006C, strain TOP1, hits give low values 0.909 | S. cerevisiae deletion strains, locus YOL012C, strain htz1 1.29 | S. cerevisiae deletion strains, locus YOL147C, strain pex11, hits give low values 1.04 | S. cerevisiae deletion strains, locus YOR001W, strain rrp6, hits give low values 1.01 | S. cerevisiae deletion strains, locus YOR061W, strain CKA2, hits give low values 1.01 | S. cerevisiae deletion strains, locus YOR069W, strain VPS5, hits give low values 0.998 | S. cerevisiae deletion strains, locus YOR080W, strain dia2, hits give low values 0.971 | S. cerevisiae deletion strains, locus YOR083W, strain WHI5, hits give low values 0.981 | S. cerevisiae deletion strains, locus YOR106W, strain vam3, hits give low values 0.931 | S. cerevisiae deletion strains, locus YOR136W, strain idh2, hits give low values 1.01 | S. cerevisiae deletion strains, locus YOR144C, strain elg1, hits give low values 1.03 | S. cerevisiae deletion strains, locus YOR184W, strain ser1, hits give low values 0.944 | S. cerevisiae deletion strains, locus YOR231W, strain MKK1, hits give low values 0.956 | S. cerevisiae deletion strains, locus YOR290C, strain snf2, hits give low values 0.991 | S. cerevisiae deletion strains, locus YOR316C, strain cot1, hits give low values 1.03 | S. cerevisiae deletion strains, locus YPL051W, strain arl3, hits give low values 0.946 | S. cerevisiae deletion strains, locus YPL055C, strain LGE1, hits give low values 0.926 | S. cerevisiae deletion strains, locus YPL078C, strain atp4, hits give low values 0.983 | S. cerevisiae deletion strains, locus YPL240C, strain hsp82, hits give low values 0.997 | S. cerevisiae deletion strains, locus YPL241C, strain CIN2, hits give low values 1 | S. cerevisiae deletion strains, locus YPL256C, strain CLN2, hits give low values 1.02 | S. cerevisiae deletion strains, locus YPR119W, strain clb2, hits give low values 1.04 | S. cerevisiae deletion strains, locus YPR141C, strain kar3, hits give low values 1.02 | S. cerevisiae deletion strains, locus YPR163C, strain tif3, hits give low values 1.01 | S. cerevisiae deletion strains, locus YPR167C, strain met16, hits give low values 1.03 | S. cerevisiae deletion strains, strain wtn01, hits give low values 1.03 | S. cerevisiae strains, strain wild type, hits give low values 0.997
